The sample as a whole holds a higher share of hits than the screen did.
Sa growth inh = inhibitors of Staphylococcus aureus growth at 42 °C. S. aureus RN4220 growth, OD600, 20 h; active compounds read low. relative growth, % (no concentration beside the values). 0.53% of 170,000 active;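 active = relative growth at most 50% at the other temperature and 20+ points below 30 °C, or under 10% at both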
S aureus helic = S. aureus DNA helicase inhibition; 0.05% of 120,000 active; AID 485395; inhibition, % (no concentration beside the values); purified S. aureus helicase, fluorescence unwinding assay; in the data active = inhibition above about 25%, passing the limit was not always enough;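 also: 0% = mean of negative control wells and 100% = mean of positive control wells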
Starred values were filed as active, the others as inactive; nt = not tested or not shown; ! = not confirmed by another sample.

SMILES | Sa growth inh | S aureus helic
CCc1ccc2[nH]c3nc(C)cc(C)c3c(=O)c2c1 | 105.1 | 21.0
CC(=O)N1CCN(c2ccc(OC[C@H]3CO[C@](Cn4ccnc4)(c4ccc(Cl)cc4Cl)O3)cc2)CC1 | 1.2*! | nt
CC(C)COC(=O)N1CCN(S(=O)(=O)c2ccccc2C#N)CC1 | 74.3 | -2.0
CCN(CC)CC(O)COc1ccc(OC)cc1 (stereo not drawn) | nt | 0.0
Clc1ccc(/C=N/c2ccccn2)cc1 | 1.3* | 12.0
CC(=O)NCCCCCCNC(C)=O | 21* | nt
CCOc1ccc(CCNC(=O)c2ccc(CS(=O)Cc3cccc(Cl)c3)o2)cc1 (stereo not drawn) | 23.6* | nt
Cc1cc(=O)[nH]c(SCC(=O)N2CCc3ccccc32)n1 | 101.9 | 9.0
O=C(Nc1ccccc1)Nc1c[nH]c2ccccc12 | 89.4 | -3.0
CCn1cc(C(=O)O)c(=O)c2cc(F)c(N3CCN(C(=S)Nc4ccc5c(c4)OCO5)CC3)cc21 | 0.2* | 18.0
CCc1ccccc1NC(=O)CN1CCN(Cn2c(=O)oc3ccccc32)CC1 | 90.0 | 0.0
CC(=O)O[C@H]1C[C@@]2(C)[C@@H](C[C@@H](O)C3[C@]2(C)CC[C@H]2[C@H](C)[C@H](O)CC[C@]32C)/C1=C(/CCC=C(C)C)C(=O)O (stereo partly drawn) | 0.6* | nt
CC(=O)Nc1nonc1NC(C)=O | 100.3 | 3.0
C=C(NC(=O)C(=C)NC(=O)c1csc(C2=NC3c4csc(n4)C4NC(=O)c5csc(n5)C(C(C)(O)C(C)O)NC(=O)C5CSC(=N5)C(=CC)NC(=O)C(C(C)O)NC(=O)c5csc(n5)C3(CC2)NC(=O)C(C)NC(=O)C(=C)NC(=O)C(C)NC(=O)C(C(C)CC)NC2C=Cc3c(C(C)O)cc(nc3C2O)C(=O)OC4C)n1)C(N)=O (stereo not drawn) | -1.0* | nt
CC(C)(O/N=C(\C(=O)N[C@@H]1C(=O)N2C(C(=O)[O-])=C(C[n+]3ccccc3)CSC12)c1csc(N)n1)C(=O)O (stereo partly drawn) | 69.3 | nt
O=C(Nc1ncnc2sccc12)c1cccs1 | 59.5 | 4.0
CC(=O)OCC1=C(C(=O)O)N2C(=O)[C@@H](NC(=O)CSc3ccncc3)[C@H]2SC1 | -0.3* | nt
C(=Nc1cccnc1)c1c[nH]c2ccccc12 | 8.3* | -12.0
Cc1nc2c(C(=O)NCCc3ccccc3)c[nH]n2c(=O)c1Cc1ccc(F)cc1Cl | -0.2* | nt
CC1CCc2cc(F)cc3c(=O)c(C(=O)O)cn1c23 (stereo not drawn) | 29.7 | nt
NC1CCN(c2nc3c(cc2F)c(=O)c(C(=O)O)cn3-c2ccc(F)cc2F)C1 (stereo not drawn) | -1.0* | nt
CC[C@H]1OC(=O)[C@H](C)[C@@H](O[C@H]2C[C@@](C)(OC)[C@@H](O)[C@H](C)O2)[C@H](C)[C@@H](O[C@@H]2O[C@H](C)C[C@H](N(C)C)[C@H]2O)[C@](C)(O)C[C@@H](C)CN(C)[C@H](C)[C@@H](O)[C@]1(C)O | -0.9* | nt
Nc1nc(SC#CC(F)(F)F)ns1 | -0.6* | 7.0
O=C(O)c1ccc(Cn2cccn2)cc1 | 86.9 | 0.0
S=C(Cc1ccc2c(c1)OCCO2)N1CCOCC1 | 96.2 | -6.0
SMILES | Sa growth inh | S aureus helic
N/C(Cn1ccccc1=O)=N\O | 82.1 | -14.0
CN(C)c1ccc(N=Cc2cccn2C)cc1 | 9.7* | -1.0
CCCCc1nc(Cl)c(C#N)c2c1COC(C)(C)C2 | 95.0 | 1.0
O=C(CSc1nc(-c2ccccc2)cs1)Nc1ccnn1C1CCCC1 | 72.4 | 14.0
CC1CCc2c(sc3nc(CSc4nnc(-c5ccccc5)o4)[nH]c(=O)c23)C1 (stereo not drawn) | 77.2 | -16.0
COc1ccc(CCC(O)C2(O)CCCCC2)cc1 (stereo not drawn) | 91.2 | 15.0
Cc1ccccc1CN1CCN(CC(=O)N(C)C2(C#N)CCCCC2)CC1 | 87.4 | 6.0
Cn1c2ccccc2c2nnc(SCCC(=O)O)nc21 | 93.8 | 24.0
CCc1c(C)sc2c1CCN(Cc1cccc(F)c1)C2c1ccccc1 (stereo not drawn) | -1.3* | nt
CSc1nc2scc(-c3cccs3)c2c(=O)n1CC(C)C | 104.8 | 15.0
Cc1nc2c(C(=O)NCCC(C)C)c[nH]n2c(=O)c1Cl | 101.4 | 8.0
CS(=O)(=O)N1CCC(c2nc3ccccc3[nH]2)CC1 | 110.0 | -18.0
O=C(O)c1ccc(CN2CCCCC2)cc1 | 104.5 | 12.0
CCOC(NC(=O)c1ccccc1)(C(F)(F)F)C(F)(F)F | 113.9 | nt
Cc1ccc(-c2noc(CN(C)C(=O)CCN3C(=O)C4CC=CCC4C3=O)n2)cc1 (stereo not drawn) | 98.7 | -16.0
c1ccc(-n2nnnc2SSc2nnnn2-c2ccccc2)cc1 | 89.4 | -2.0
CC1=Nc2ccccc2Sc2c1c(=O)n(-c1ccccc1)c1ccccc21 | 1.8* | 13.0
COC(=O)c1ccc2c(c1)C(=O)/C(=C/c1ccc(C)o1)O2 | 108.9 | -7.0
CC1CCCCN1CCCNC(=O)c1cc2c(s1)-c1ccc(Cl)cc1SC2 (stereo not drawn) | 118.2 | 6.0
Fc1cccc(Cl)c1C=Nc1cccc(-c2ncon2)c1 | 102.1 | nt
Oc1c(Cl)cc(Cl)c2cccnc12 | 64.6 | nt
Cn1c2ccc(F)cc2c2nc3n(c(=O)c21)CCS3 | 96.1 | -3.0
CCOC(=O)N1CCN(CCC(=O)c2ccc(OC)cc2)CC1 | 89.2 | 13.0
COc1ccccc1CN1C(=O)c2ccccc2C1C(=O)NCCCN1C(C)CCCC1C (stereo not drawn) | 99.9 | -2.0
O=c1cc[nH]cc1-c1ccc(Cl)cc1 | -0.8* | 9.0
SMILES | Sa growth inh | S aureus helic
Fc1ccccc1N1CCN(c2nc(CN3CCOCC3)nc3sc4c(c23)CCCC4)CC1 | 81.6 | 8.0
Cc1ccc(Cn2c(C(C)O)nc3ccccc32)cc1 (stereo not drawn) | nt | 20.0
CC(=O)Nc1ccc2c(CSc3nnc(-c4ccco4)n3C)cc(=O)oc2c1 | 81.1 | -3.0
CCOCCCn1c(C)c(C)c(C#N)c1N | 93.5 | -45.0
CCCn1c2ccccc2c2nnc(SCCNS(=O)(=O)c3ccccc3)nc21 | 90.8 | -13.0
COC(=O)Cn1c(=NC(=O)C2CCCCC2)sc2cc(OC)ccc21 | 102.1 | 8.0
O=C(Oc1ccc(Cl)cc1)c1cc(-c2ccc3c(c2)OCCO3)on1 | 96.9 | nt
CCCc1nc(-c2ccccn2)[nH]c(=O)c1Cc1c(F)cccc1Cl | 58.3 | 35.0
C=CCSc1ncc2c(=S)[nH]c(=S)[nH]c2n1 | 0.0* | nt
Cc1noc(C(F)(F)F)c1C(=O)O | 87.5 | nt
CCN(CC)CC(O)COc1ccc(C(C)(C)CC)cc1C(C)(C)CC (stereo not drawn) | -0.7* | -3.0
O=C(CN1C(=O)C2CC=CCC2C1=O)NCCc1ccccc1 (stereo not drawn) | nt | -8.0
CC12CC(NC(=O)N1c1ccccc1)c1ccccc1O2 (stereo not drawn) | 90.6 | 2.0
CCc1ccc(NC(=O)CC2C(=O)OCCN2CC)cc1 (stereo not drawn) | 47.1 | nt
CCn1cc(C(=O)NCC(C)C)c(=O)c2cc(F)c(N3CCN(C(=O)c4ccco4)CC3)cc21 | 113.2 | 3.0
Cc1cc2c(CCl)cc(=O)oc2cc1C(C)C | 91.8 | -5.0
O=C(CSC1CCCCC1)Nc1cccnc1Cl | 94.2 | -4.0
CCOC(=O)CN(C)Cc1ccc(Cl)c(Cl)c1 | 102.2 | 22.0
CCc1c(C)sc2c1CCN(Cc1ccc(F)cc1)C2c1ccccc1 (stereo not drawn) | -1.1* | nt
CCCOc1cccc(NC(=O)c2occc2C)c1 | 82.4 | 10.0
Cc1cc(C)c(NC(=O)c2cn3c4c(c(N5CCN(C)CC5)c(F)cc4c2=O)OCC3C)c(C)c1 (stereo not drawn) | 71.1 | -2.0
CCN(C(=O)CSc1nc(C)cc(C)c1C(N)=O)C1CCS(=O)(=O)C1 (stereo not drawn) | -1.2* | 6.0
Cc1nn(CO)c(C)c1Sc1ccc(Br)cc1 | 18.1* | 5.0
C=C1c2cccc(O)c2C(O)=C2C(=O)C3(O)C(O)=C(C(N)=O)C(=O)C(N(C)C)C3C(O)C12 (stereo not drawn) | 4.3* | -26.0
CCC(=O)c1ccc(OC(=O)C(C(C)C)N2C(=O)c3ccccc3C2=O)cc1 (stereo not drawn) | 96.7 | 0.0
CN(C)c1ccc(C=Nc2ccc(C(=O)O)cc2)cc1 | 105.2 | -20.0
Cc1ccc(N(c2ccc(C)cc2)c2cccnc2)cc1 | 5.5* | 7.0
COC(=O)C1=C(CNCCc2ccccc2)NC(=O)NC1c1ccc(OC)c(OC)c1 (stereo not drawn) | 90.8 | 11.0

Screening results (PubChem BioAssay)
